Source: ChEMBL document CHEMBL1961873, “Compounds: GSK PKIS; Assays: Nanosyn kinase panel” (2012)

How the values were obtained:
[1] = tested on: Epidermal growth factor receptor (Homo sapiens), P00533 [T790M]; settings: at 1 µM
[2] = tested on: Epidermal growth factor receptor (Homo sapiens), P00533 [L858R,T790M]; settings: at 0.1 µM
[3] = tested on: Epidermal growth factor receptor (Homo sapiens), P00533 [L858R,T790M]; settings: at 1 µM
[4] = target: Ephrin type-A receptor 2 (Homo sapiens) (UniProt P29317); settings: at 0.1 µM
[5] = target: Ephrin type-A receptor 2 (Homo sapiens) (UniProt P29317); settings: at 1 µM
[6] = target: T1, Ephrin type-A receptor 3 (Homo sapiens) (UniProt P29320); settings: at 0.1 µM
T1 sequence (whole entry): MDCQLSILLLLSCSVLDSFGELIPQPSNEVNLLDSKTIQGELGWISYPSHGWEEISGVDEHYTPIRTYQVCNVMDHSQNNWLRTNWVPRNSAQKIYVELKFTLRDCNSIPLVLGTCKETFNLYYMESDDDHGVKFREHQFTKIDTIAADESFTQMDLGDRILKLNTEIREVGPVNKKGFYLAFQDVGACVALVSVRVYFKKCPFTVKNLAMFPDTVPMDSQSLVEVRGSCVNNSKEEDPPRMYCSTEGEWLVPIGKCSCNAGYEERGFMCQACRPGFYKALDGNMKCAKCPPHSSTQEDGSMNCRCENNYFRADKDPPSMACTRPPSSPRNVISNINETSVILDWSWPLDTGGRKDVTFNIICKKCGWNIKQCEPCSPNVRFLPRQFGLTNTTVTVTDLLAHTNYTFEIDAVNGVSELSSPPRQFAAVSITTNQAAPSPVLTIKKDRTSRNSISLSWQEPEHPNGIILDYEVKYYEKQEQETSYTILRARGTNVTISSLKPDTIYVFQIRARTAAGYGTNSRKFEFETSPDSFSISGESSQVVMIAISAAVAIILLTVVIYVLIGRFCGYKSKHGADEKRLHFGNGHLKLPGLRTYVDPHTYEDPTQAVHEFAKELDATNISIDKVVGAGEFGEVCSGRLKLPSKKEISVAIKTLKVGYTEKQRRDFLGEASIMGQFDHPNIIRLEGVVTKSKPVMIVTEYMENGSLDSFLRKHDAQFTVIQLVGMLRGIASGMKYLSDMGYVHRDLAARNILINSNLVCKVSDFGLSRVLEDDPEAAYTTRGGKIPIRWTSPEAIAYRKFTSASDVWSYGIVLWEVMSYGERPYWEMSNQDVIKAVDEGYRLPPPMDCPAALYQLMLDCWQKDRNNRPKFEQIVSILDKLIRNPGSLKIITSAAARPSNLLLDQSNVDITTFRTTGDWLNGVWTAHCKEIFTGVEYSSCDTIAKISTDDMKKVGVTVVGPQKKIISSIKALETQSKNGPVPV

[7] = target: T1, Ephrin type-A receptor 3 (Homo sapiens); settings: at 1 µM
[8] = target: Ephrin type-A receptor 4 (Homo sapiens) (UniProt P54764); settings: at 0.1 µM
[9] = target: Ephrin type-A receptor 4 (Homo sapiens) (UniProt P54764); settings: at 1 µM
[10] = target: T2, Ephrin type-B receptor 2 (Homo sapiens) (UniProt P29323); settings: at 0.1 µM
T2 sequence (whole entry): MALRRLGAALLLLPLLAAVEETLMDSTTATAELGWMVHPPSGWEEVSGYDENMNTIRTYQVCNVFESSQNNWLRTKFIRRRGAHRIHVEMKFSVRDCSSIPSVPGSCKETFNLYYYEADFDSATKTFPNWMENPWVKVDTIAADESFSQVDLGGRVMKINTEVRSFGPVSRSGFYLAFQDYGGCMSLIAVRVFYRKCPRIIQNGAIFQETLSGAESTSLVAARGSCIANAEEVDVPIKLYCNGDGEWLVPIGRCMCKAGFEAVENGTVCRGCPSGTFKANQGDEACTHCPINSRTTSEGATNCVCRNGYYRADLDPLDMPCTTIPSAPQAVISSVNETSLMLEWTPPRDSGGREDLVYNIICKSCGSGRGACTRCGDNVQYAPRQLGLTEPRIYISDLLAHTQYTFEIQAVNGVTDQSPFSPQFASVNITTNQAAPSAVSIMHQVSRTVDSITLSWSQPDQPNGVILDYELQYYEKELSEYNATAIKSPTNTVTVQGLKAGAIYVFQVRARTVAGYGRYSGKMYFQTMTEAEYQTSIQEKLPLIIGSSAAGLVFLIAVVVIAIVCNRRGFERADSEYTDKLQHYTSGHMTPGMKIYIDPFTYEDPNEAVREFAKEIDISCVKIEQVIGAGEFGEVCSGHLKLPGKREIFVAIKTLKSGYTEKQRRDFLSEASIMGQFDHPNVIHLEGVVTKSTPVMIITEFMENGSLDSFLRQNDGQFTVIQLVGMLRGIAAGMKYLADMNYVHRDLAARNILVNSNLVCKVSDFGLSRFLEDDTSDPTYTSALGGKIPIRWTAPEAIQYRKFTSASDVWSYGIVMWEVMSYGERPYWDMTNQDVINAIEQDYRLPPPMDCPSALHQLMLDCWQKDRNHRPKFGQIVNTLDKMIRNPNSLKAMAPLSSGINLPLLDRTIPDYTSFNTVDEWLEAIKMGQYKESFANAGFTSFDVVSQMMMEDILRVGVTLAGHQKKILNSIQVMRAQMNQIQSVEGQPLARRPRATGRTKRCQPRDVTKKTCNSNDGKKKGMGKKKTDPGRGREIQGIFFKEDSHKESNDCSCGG

[11] = target: T2, Ephrin type-B receptor 2 (Homo sapiens); settings: at 1 µM
[12] = target: T3, Ephrin type-B receptor 3 (Homo sapiens) (UniProt P54753); settings: at 0.1 µM
T3 sequence (whole entry): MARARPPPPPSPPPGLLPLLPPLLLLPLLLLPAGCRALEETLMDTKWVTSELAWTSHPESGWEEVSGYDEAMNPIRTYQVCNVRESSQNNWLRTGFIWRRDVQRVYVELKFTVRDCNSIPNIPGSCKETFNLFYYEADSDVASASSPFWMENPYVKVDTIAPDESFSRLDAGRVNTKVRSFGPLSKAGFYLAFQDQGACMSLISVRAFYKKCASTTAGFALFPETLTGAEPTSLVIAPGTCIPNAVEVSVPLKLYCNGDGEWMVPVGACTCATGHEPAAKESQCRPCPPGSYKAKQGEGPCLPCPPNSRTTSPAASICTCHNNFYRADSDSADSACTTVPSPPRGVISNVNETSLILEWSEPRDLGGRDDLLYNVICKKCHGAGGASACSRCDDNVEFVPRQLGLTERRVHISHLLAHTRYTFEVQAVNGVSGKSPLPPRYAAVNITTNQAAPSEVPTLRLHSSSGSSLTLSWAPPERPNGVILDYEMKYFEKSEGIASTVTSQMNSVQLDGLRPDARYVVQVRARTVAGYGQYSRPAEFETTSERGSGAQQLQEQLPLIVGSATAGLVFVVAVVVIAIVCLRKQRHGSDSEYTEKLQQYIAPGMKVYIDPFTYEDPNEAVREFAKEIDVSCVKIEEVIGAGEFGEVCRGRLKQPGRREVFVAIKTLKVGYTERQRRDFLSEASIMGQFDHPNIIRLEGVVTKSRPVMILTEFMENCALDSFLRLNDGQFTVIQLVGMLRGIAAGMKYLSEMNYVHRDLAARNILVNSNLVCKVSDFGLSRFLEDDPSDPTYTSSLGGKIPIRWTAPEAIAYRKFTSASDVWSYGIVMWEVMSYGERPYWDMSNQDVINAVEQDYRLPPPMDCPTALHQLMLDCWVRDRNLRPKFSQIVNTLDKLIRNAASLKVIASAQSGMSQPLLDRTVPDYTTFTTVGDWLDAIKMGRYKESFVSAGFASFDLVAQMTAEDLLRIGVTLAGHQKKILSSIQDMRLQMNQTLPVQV

[13] = target: T3, Ephrin type-B receptor 3 (Homo sapiens); settings: at 1 µM
[14] = target: T4, Ephrin type-B receptor 4 (Homo sapiens) (UniProt P54760); settings: at 0.1 µM
T4 sequence (whole entry): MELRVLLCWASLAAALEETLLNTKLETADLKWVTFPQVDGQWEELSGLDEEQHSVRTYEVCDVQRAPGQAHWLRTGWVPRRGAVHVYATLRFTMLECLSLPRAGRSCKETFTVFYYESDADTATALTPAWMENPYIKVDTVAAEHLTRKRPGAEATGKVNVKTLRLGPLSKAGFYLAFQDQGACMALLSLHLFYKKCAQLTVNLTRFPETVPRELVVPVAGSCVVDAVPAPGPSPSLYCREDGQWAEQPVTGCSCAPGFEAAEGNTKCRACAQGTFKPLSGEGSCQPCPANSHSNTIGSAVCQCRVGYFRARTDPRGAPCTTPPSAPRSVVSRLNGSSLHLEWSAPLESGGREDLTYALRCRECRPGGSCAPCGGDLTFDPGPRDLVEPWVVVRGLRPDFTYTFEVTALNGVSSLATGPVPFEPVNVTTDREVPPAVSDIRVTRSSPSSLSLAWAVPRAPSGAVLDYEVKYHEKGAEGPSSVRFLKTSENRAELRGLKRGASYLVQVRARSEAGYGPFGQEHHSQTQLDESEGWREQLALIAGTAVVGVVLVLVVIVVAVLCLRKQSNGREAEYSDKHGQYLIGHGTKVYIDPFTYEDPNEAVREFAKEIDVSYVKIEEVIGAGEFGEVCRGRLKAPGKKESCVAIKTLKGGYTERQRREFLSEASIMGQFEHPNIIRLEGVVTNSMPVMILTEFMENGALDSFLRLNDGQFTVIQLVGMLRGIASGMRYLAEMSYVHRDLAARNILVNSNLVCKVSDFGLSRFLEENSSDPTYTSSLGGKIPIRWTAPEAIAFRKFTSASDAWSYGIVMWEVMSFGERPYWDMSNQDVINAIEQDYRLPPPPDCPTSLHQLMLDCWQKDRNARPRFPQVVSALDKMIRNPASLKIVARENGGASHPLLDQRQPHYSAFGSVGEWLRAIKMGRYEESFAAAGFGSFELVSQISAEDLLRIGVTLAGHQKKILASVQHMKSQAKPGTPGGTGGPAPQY

[15] = target: T4, Ephrin type-B receptor 4 (Homo sapiens); settings: at 1 µM
[16] = target: Receptor tyrosine-protein kinase erbB-2 (Homo sapiens) (UniProt P04626); settings: at 0.1 µM
[17] = target: Receptor tyrosine-protein kinase erbB-2 (Homo sapiens) (UniProt P04626); settings: at 1 µM
[18] = target: Receptor tyrosine-protein kinase erbB-4 (Homo sapiens) (UniProt Q15303); settings: at 0.1 µM
[19] = target: Receptor tyrosine-protein kinase erbB-4 (Homo sapiens) (UniProt Q15303); settings: at 1 µM
[20] = target: Tyrosine-protein kinase Fer (Homo sapiens) (UniProt P16591); settings: at 0.1 µM;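 further: reported figures are averaged percent inhibition of FER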

Epidermal growth factor receptor (Homo sapiens), P00533 [L858R,T790M], sequence (P00533 whole entry T790M/L858R, looked up): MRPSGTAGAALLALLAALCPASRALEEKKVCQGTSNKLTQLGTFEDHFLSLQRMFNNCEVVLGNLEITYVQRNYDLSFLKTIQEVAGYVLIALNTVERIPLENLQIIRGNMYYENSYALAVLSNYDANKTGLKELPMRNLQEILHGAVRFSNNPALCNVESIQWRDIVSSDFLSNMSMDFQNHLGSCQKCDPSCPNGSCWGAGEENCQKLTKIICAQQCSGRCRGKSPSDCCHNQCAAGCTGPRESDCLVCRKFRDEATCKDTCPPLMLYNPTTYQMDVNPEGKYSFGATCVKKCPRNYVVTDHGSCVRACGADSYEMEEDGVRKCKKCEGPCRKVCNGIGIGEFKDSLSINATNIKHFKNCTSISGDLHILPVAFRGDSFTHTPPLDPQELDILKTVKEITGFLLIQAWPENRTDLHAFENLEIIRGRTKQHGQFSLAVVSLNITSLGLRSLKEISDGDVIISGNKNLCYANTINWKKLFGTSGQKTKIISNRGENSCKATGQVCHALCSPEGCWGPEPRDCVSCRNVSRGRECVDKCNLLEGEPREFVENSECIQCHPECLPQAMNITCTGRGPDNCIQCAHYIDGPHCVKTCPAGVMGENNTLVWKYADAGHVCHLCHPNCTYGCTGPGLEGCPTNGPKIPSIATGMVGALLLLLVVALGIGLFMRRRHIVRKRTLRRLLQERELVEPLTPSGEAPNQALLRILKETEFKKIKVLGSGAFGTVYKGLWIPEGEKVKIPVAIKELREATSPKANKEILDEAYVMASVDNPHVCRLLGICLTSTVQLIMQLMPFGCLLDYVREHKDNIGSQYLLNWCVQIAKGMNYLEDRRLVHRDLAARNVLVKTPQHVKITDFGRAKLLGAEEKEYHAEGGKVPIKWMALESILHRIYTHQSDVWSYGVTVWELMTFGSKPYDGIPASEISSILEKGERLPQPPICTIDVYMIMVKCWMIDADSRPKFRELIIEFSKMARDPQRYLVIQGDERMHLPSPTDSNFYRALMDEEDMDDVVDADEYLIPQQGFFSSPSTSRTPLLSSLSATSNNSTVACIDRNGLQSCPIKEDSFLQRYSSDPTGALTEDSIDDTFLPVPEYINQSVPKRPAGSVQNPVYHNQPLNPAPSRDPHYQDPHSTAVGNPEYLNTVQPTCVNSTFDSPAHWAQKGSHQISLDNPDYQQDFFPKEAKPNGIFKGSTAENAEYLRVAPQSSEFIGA
Epidermal growth factor receptor (Homo sapiens), P00533 [T790M], sequence (P00533 whole entry T790M): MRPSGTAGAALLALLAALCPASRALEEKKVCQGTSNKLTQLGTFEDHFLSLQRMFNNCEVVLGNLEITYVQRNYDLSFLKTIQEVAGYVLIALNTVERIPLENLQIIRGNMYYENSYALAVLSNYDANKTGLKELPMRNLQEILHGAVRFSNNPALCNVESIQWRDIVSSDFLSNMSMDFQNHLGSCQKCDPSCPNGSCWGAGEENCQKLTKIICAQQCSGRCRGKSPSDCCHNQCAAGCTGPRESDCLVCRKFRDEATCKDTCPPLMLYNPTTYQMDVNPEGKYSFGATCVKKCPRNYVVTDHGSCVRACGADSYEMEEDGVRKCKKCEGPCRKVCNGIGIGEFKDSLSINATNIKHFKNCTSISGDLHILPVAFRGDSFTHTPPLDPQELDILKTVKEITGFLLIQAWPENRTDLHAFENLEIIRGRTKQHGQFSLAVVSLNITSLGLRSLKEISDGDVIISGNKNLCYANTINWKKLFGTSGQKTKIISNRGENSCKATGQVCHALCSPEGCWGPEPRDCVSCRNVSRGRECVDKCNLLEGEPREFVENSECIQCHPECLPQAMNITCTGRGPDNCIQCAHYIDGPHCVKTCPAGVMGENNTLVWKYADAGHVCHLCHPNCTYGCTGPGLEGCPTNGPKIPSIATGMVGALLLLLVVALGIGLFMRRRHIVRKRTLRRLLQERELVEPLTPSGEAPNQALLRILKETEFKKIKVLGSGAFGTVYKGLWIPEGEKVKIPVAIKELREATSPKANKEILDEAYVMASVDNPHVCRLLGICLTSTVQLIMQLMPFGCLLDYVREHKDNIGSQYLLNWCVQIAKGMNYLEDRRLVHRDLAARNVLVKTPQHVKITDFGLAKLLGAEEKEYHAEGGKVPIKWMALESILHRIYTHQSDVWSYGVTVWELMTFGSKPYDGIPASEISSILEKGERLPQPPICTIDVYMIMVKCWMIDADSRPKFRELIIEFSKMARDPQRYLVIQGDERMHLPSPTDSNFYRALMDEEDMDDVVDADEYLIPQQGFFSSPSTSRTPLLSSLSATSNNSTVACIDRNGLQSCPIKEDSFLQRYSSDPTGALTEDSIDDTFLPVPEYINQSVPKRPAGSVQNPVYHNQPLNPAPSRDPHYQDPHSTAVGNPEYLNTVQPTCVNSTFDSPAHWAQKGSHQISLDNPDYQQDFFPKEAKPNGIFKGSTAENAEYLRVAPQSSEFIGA
Receptor tyrosine-protein kinase erbB-4 (Homo sapiens), sequence (Q15303 whole entry): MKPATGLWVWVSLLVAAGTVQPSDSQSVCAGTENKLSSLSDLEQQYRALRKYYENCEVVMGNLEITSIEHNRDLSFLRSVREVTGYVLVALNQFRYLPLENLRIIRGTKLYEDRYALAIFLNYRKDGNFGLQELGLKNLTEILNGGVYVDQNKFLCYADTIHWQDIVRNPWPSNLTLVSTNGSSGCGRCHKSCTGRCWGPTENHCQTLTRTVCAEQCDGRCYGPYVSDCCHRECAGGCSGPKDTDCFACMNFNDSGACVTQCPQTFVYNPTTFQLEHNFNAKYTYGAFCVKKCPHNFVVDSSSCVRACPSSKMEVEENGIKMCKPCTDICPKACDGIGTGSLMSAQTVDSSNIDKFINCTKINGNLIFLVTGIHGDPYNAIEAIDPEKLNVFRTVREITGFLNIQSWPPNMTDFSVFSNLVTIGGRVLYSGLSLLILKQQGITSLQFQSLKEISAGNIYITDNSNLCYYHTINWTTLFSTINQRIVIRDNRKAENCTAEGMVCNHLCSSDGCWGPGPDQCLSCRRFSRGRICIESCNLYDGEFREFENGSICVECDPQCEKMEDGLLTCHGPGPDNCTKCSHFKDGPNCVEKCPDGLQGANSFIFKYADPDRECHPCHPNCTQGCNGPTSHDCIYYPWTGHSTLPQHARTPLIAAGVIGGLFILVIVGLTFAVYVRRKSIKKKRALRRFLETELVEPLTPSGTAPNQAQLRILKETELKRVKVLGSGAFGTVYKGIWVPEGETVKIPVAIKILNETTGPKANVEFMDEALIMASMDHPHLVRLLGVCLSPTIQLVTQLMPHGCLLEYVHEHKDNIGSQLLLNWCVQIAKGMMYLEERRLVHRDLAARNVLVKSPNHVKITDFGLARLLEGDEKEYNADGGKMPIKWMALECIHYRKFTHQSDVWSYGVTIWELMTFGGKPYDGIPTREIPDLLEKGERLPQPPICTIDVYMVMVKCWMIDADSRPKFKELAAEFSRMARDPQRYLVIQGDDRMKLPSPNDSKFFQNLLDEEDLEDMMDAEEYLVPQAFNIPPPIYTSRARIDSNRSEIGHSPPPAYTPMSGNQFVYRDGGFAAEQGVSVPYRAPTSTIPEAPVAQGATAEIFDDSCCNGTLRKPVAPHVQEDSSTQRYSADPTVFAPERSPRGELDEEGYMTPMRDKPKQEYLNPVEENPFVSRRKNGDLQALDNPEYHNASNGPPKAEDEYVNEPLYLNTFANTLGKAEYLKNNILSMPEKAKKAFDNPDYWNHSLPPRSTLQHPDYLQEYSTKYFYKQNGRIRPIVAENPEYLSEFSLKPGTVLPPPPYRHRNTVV
Receptor tyrosine-protein kinase erbB-2 (Homo sapiens), sequence (P04626 whole entry): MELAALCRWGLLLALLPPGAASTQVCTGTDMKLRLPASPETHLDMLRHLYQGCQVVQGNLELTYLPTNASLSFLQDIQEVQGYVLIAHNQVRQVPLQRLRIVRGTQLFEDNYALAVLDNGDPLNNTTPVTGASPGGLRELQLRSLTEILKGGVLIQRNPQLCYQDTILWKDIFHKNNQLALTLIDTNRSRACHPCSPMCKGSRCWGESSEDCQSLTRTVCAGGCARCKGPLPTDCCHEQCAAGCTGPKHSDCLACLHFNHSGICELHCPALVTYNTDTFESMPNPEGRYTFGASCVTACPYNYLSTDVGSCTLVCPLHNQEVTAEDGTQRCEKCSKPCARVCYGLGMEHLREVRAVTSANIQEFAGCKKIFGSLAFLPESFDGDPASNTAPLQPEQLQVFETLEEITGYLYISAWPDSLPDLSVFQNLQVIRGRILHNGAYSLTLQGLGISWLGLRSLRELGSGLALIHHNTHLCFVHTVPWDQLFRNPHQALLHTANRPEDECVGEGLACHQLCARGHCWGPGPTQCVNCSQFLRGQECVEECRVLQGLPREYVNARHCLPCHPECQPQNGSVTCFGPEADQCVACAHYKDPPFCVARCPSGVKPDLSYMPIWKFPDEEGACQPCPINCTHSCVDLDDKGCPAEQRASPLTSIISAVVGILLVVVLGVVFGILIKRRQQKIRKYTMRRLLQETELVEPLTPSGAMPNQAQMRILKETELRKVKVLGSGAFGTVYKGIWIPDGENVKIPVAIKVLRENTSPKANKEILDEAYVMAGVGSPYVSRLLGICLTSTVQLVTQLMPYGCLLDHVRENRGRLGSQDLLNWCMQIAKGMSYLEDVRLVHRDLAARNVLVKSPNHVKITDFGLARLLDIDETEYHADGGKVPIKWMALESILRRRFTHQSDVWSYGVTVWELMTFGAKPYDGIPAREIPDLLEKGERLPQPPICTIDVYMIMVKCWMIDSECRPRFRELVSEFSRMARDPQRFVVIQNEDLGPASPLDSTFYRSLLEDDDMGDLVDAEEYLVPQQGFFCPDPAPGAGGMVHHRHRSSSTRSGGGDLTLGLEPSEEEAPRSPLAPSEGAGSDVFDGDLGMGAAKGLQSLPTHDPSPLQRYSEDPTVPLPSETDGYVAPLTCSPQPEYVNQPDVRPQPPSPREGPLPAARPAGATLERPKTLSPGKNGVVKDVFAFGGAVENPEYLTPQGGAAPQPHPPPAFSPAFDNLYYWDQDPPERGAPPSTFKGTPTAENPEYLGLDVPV

SMILES	inhibition [1]	inhibition [2]	inhibition [3]	inhibition [4]	inhibition [5]	inhibition [6]	inhibition [7]	inhibition [8]	inhibition [9]	inhibition [10]	inhibition [11]	inhibition [12]	inhibition [13]	inhibition [14]	inhibition [15]	inhibition [16]	inhibition [17]	inhibition [18]	inhibition [19]	inhibition [20]
COc1ccccc1-c1cc(/C=C2\C(=O)Nc3ncc(Br)cc32)cc(Br)c1O	1.53%	1.24%	4.48%	1.75%	3.18%	4.45%	5.49%	9.58%	6.4%	6.05%	7.78%	8.03%	5.59%	1.76%	4.26%	1.14%	-4.15%	11.2%	17.7%	1.71%
OCCCNc1nccc(-c2c(-c3ccc(F)cc3)nn3cc(C(F)(F)F)ccc23)n1	-0.33%	-1.34%	5.46%	1.26%	1.9%	2.86%	3.67%	8.53%	13.3%	8.48%	28.2%	4.77%	1.45%	1.6%	7.56%	0.24%	-0.41%	8.07%	14.4%	1.98%
O=C1Nc2ccccc2/C1=C1\CCc2cc(O)ccc21	2.73%	1.8%	4.76%	2.66%	2%	6.06%	4.39%	7.97%	3.3%	3.53%	9.85%	7.65%	3.73%	1.66%	2.84%	0.88%	-3.46%	8.95%	13.7%	7%
CN1CCC(n2cnc(-c3ccc(F)cc3)c2-c2ccnc(NCCO)n2)CC1	4.06%	1.79%	5.98%	2.31%	-0.04%	5.3%	5.33%	7.76%	14.7%	8.26%	10.7%	4.67%	2%	1.85%	8.07%	0.93%	6.66%	9.26%	12.3%	7.03%
COc1ccc2ncn(-c3cc(O[C@H](C)c4ccccc4C(F)(F)F)c(C(N)=O)s3)c2c1	-1.39%	-1.39%	-0.48%	-3.1%	-4.03%	0.39%	2.63%	0.27%	0.47%	1.25%	1.95%	1.32%	0.52%	-1.21%	1.77%	-0.36%	-1.72%	1.06%	3.12%	1.06%
CN(C)CCNC(=O)Nc1ccc(N(C)c2ccnc(Nc3ccc(CS(C)(=O)=O)cc3)n2)cc1	1.68%	4.53%	6.61%	2.63%	1.36%	3.79%	4.33%	6.86%	6.65%	10.6%	15.1%	5.05%	1.99%	2.45%	3.65%	0.75%	-0.72%	8.93%	9.37%	4.17%
